Potency and activity change, negative = inhibition data for 40 compounds are collected here from PubChem BioAssay (Tox21).

Results filed as inconclusive are left out. Entries that show only a call come without a potency. The source made the active and inactive calls. Calls come from the whole dose curve; as a rule, active = well fitted inhibition curve with a large enough effect in the repeat runs; inconclusive = weak or mixed curves; inactive = flat fitted curve, though single readings scatter.

Chain of Luciferin 4-monooxygenase (Photinus pyralis) (P08659 whole entry, looked up): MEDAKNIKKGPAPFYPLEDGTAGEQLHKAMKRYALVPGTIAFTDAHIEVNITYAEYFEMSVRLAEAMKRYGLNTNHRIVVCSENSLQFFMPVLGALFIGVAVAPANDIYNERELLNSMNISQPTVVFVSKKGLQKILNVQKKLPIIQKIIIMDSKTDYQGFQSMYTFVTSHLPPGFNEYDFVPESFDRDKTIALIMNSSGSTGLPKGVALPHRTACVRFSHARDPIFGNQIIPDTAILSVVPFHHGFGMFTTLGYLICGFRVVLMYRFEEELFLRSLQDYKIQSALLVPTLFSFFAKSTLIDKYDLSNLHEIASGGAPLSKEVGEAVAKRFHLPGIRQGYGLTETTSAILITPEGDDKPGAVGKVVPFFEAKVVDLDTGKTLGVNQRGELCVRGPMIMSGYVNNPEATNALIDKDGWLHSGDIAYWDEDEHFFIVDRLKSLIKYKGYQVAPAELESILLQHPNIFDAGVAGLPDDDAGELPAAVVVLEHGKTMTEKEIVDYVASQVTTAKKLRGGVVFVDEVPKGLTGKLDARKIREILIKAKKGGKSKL

This test has as its target Luciferin 4-monooxygenase (Photinus pyralis) (UniProt P08659). The test can be described thus: qHTS assay to identify small molecule inhibitors of firefly luciferase (AID 1224835). Note: nearly all actives have a fitted effect of over 25% in size. The conditions noted are these: purified P. pyralis luciferase, luminescence inhibition; series mostly up to 115 µM. The source says: U.S. Tox21 Program National Center for Advancing Translational Sciences [NCATS] NIH Chemical Genomics Center [NCGC] U.S. Environmental Protection Agency [EPA] National Institutes of Environmental Health Sciences [NIEHS] National Toxicology Program [NTP] U.S. Food and Drug Administration [FDA] Tox21 Assay Overview: Firefly (Photinus pyralis) luciferase is one of the most commonly used transcriptional reporters. Firefly luciferase reporter-gene assays are generally considered one of the most sensitive assay types (Wood, 1995; Wood, 1998). However, it was initially observed, in 1991, by Thompson et al., that compounds that resemble the substrates of firefly luciferase (FLuc) can act as competitive inhibitors of the enzyme, and that these compounds, upon interaction with luciferase in the cell, can actually stabilize the protein and increase its half-life. Previous profiling work by other groups to determine the prevalence of compounds that affect FLuc enzymatic activity (PubChem AID 411) identified that ~3% of the MLSMR library (then at ~72K) inhibited FLuc. […] Thus the Tox21 10K library is profiled for activity against FLuc using a biochemical assay of purified FLuc and KM concentrations of FLuc substrates (D-luciferin and ATP).
These assay plates were then treated with 23nL of compound or DMSO using a Kalypsys pin tool, which allows for delivery of a 6-point interplate titration of each compound to the assay plate (quantitative HTS.) 1 uL of firefly luciferase mix (containing 50 mM Tris acetate, pH 7.6, 0.04 uM P. pyralis luciferase, 0.01% Tween, 0.05% BSA and dH2O) was then delivered by FRD to each well. Luciferase activity was then measured using a ViewLux CCD imager.
Regarding `OCCCCC(O)CO` (stereo not given), the Potency result is “inactive”.

Turning to `COc1ccc(S(=O)(=O)N2c3ccc(Cl)cc3[C@@](O)(c3ccccc3Cl)[C@H]2C(=O)N2CCC[C@@H]2C(N)=O)cc1OC`, the Potency entry is “inactive”.

Turning to `CC(=O)Nc1ccc(S(=O)(=O)Cl)cc1`, the Potency entry is “inactive”.

Take `CC(C)(C)c1nnc(NS(=O)(=O)c2ccc(N)cc2)s1`: the Potency result was “inactive”.

In the case of `Cc1cccc(C)c1OCC(C)N` (stereo not given), the Potency result is “inactive”.

For `CNS(=O)(=O)CCc1ccc2[nH]cc(C3CCN(C)CC3)c2c1`, the Potency result is “inactive”.

Turning to `Cc1cccc2nccnc12`, the Potency result is “inactive”.

For the compound `Brc1ccc(-c2ccccc2)cc1`, the Potency was 35.5 µM (active).

For the compound `CC(C)C(=O)OCc1cccc(OC(=O)[C@@H]2N3C(=O)[C@@H](NC(=O)Cc4ccccc4)[C@H]3SC2(C)C)c1`, the Potency result is “inactive”.

For `N[C@@H](CCC(=O)Nc1ccc([N+](=O)[O-])cc1)C(=O)O`, the Potency result was “inactive”.

`CCCOC(OCCC)OCCC`: the Potency result was “inactive”.

As to `N[C@@H](COP(=O)(O)O)C(=O)O`, the activity change, negative = inhibition was 0.319% [at 23.6 µM] (inactive).

For the compound `O=S(=O)(O)CCN1CCN(CCO)CC1`, the Potency result is “inactive”.

For the compound `Cc1c(I)c(=O)n(-c2ccccc2)n1C`, the Potency entry is “inactive”.

For `O=C(O)CCSSCCC(=O)O`, the Potency result was “inactive”.

Regarding `Cc1cc(Cl)c(C)cc1Cl`, the Potency result was “inactive”.

As for `ClCCCl`, the Potency entry is “inactive”.

`COc1cc(C(=S)N2CCOCC2)cc(OC)c1OC`: the Potency result is “inactive”.

Consider `CCOc1cc([N+](=O)[O-])c(OCC)cc1N1CCOCC1`, for which the Potency entry was “inactive”.

On to `CC(C)CCCCOC(=O)c1ccccc1C(=O)OCCCCC(C)C`, for which the Potency result was “inactive”.

For `C[C@@H](O)[C@H]1C(=O)N2C(C(=O)O)=C(SCCN=CN)C[C@H]12`, the Potency entry is “inactive”.

Consider `COc1ccc(OC)c(Cl)c1`, for which the Potency entry was “inactive”.

With `CC[C@H](C)C(=O)O[C@H]1C[C@H](O)C=C2C=C[C@H](C)[C@H](CC[C@@H](O)C[C@@H](O)CC(=O)O)[C@H]21`, the Potency entry was “inactive”.

As for `O=C(O)c1ccc(Cl)cc1Cl`, the Potency entry was “inactive”.

For `CC/C=C\CC1=C(C)CCC1=O`, the Potency entry was “inactive”.

`Nc1cccc(O)c1`: the Potency result is “inactive”.

Regarding `OCCN(CCO)c1cccc(Cl)c1`, the Potency entry is “inactive”.

Consider `COc1cc2c(cc1OC)[C@@H]1CC(=O)[C@@H](CC(C)C)CN1CC2`, for which the Potency result is “inactive”.

Take `O=C(NCCN1CCOCC1)c1ccc(Cl)cc1`: the Potency result was “inactive”.

For `CCOC(=O)[C@H](CCc1ccccc1)N[C@@H](C)C(=O)N1C(=O)N(C)C[C@H]1C(=O)O`, the Potency result is “inactive”.

For the compound `COCCOCCOCCOCCOCCO`, the Potency result was “inactive”.

Turning to `Cc1ccccc1OCC(O)CO` (stereo not given), the Potency entry was “inactive”.

With `CCCCCCOC(=O)CC`, the Potency entry is “inactive”.

In the case of `O=C(O)Cc1ccc(Cl)cc1Cl`, the Potency result is “inactive”.

Take `O=S(=O)(O)c1cc(O)c2ccc(Nc3ccccc3)cc2c1`: the Potency is 17.8 µM (active).

Consider `CC(CO)c1ccccc1` (stereo not given), for which the Potency entry is “inactive”.

In the case of `CN(C)CCOCCO`, the Potency entry was “inactive”.

Take `CC(CN)CC(C)(C)CCN` (stereo not given): the Potency result is “inactive”.

Take `CC(C)NCC(O)COc1ccc(COCCOC(C)C)cc1` (stereo not given): the Potency result was “inactive”.

As to `C[Si](C)=O`, the activity change, negative = inhibition was 5.26% [at 10.5 µM] (inactive).
